Measured values reported in PubChem BioAssay AID2366 (The Scripps Research Institute Molecular Screening Center, 2010).

assay: PME-1 inhibitor potency by in-gel ABPP, dose response, selectivity assay for PME-1 inhibitor project, cell lysate, mouse brain cytosol, FP-rhodamine (AID 2366); conditions: gel-based ABPP;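 active = compounds picked for the later follow-up tests because of their potency and selectivity; inactive = compounds skipped in follow-up as weaker or less selective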

IC50, inactive:
N#C/C(=C\c1cccn1S(=O)(=O)c1cccc([N+](=O)[O-])c1)S(=O)(=O)c1ccc(F)cc1 > 50 µM, CS(=O)(=O)/C(C#N)=C/c1cccn1S(=O)(=O)c1ccc([N+](=O)[O-])cc1 > 50 µM, CS(=O)(=O)/C(C#N)=C/c1cccn1S(=O)(=O)c1ccccc1 > 50 µM, N#C/C(=C\c1cccn1S(=O)(=O)c1cccc(C#N)c1)S(=O)(=O)c1ccc(F)cc1 > 50 µM, CC(C)(C)S(=O)(=O)/C(C#N)=C/c1cccn1S(=O)(=O)c1ccccc1 > 50 µM
